Results: the supplement of paper PMC10849652
The full data set covers some 8,800 targets. This sample favours those with a hit. About 0.5% of all pairs of compound and target were hits.

Assays:
Test in all cases: log2 fold change, soluble protein after heating vs DMSO (PISA); higher = thermal stabilisation; K562 lysate, 10 uM; active = over 0.2 and 3.5 SD of the protein, either way, in both replicates (recomputed)
alvocidib = compound: CN1CC[C@H](c2c(O)cc(O)c3c(=O)cc(-c4ccccc4Cl)oc23)[C@H](O)C1 [alvocidib]
Summary of the method: (§1)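 Quantification was by TMTpro 16plex LC-MS/MS with equalised channel sums, applied to the supernatant after 21,000xg for 90 min. Samples were crude K562 extract at 1 mg/mL protein in PBS pH 7.4 with 1 mM MgCl2, treated with 10 μM compound for 30 min, heated for 3 min across 48°C-58°C, pooled and brought to 0.5% NP-40 at 4°C. Values are log-two fold changes in thermal stability relative to solvent controls, from duplicates.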

Tubastatin A = compound: CN1CCc2c(c3ccccc3n2Cc2ccc(C(=O)NO)cc2)C1 [Tubastatin A]
Summary of the method: as §1

[1] = compound: CNC(=O)C1=CC=CC=C1NC2=NC(=NC=C2Cl)NC3=C(C=C(C=C3)N4CCOCC4)OC
Summary of the method: as §1

defactinib = compound: CNC(=O)c1ccc(Nc2ncc(C(F)(F)F)c(NCc3nccnc3N(C)S(C)(=O)=O)n2)cc1 [defactinib]
Summary of the method: as §1

[2] = compound: CNc1nc(-c2ccc3c(N)n[nH]c3c2)cc(N2C[C@@H](C(=O)NC3CCCCC3)CC[C@H]2C)n1
Summary of the method: as §1

encorafenib = compound: COC(=O)N[C@@H](C)CNc1nccc(-c2cn(C(C)C)nc2-c2cc(Cl)cc(NS(C)(=O)=O)c2F)n1 [encorafenib]
Summary of the method: as §1

[3] = compound: COC(=O)[C@H](CCSC)NC(=O)C1=C(C=C(C=C1)NC[C@H](CS)N)C2=CC=CC=C2
Summary of the method: as §1

alisertib = compound: COc1cc(Nc2ncc3c(n2)-c2ccc(Cl)cc2C(c2c(F)cccc2OC)=NC3)ccc1C(=O)O [alisertib]
Summary of the method: as §1

[4] = compound: COc1cc2nc(-c3cc(F)ccc3O)nc(N[C@@H]3CNC[C@H]3C(C)(C)O)c2cc1OC
Summary of the method: as §1

gefitinib = compound: COc1cc2ncnc(Nc3ccc(F)c(Cl)c3)c2cc1OCCCN1CCOCC1 [gefitinib]
Summary of the method: as §1

lapatinib = compound: CS(=O)(=O)CCNCc1ccc(-c2ccc3ncnc(Nc4ccc(OCc5cccc(F)c5)c(Cl)c4)c3c2)o1 [lapatinib]
Summary of the method: as §1

pictilisib = compound: CS(=O)(=O)N1CCN(Cc2cc3nc(-c4cccc5[nH]ncc45)nc(N4CCOCC4)c3s2)CC1 [pictilisib]
Summary of the method: as §1

crizotinib = compound: C[C@@H](Oc1cc(-c2cnn(C3CCNCC3)c2)cnc1N)c1c(Cl)ccc(F)c1Cl [crizotinib]
Summary of the method: as §1

[5] = compound: C[C@H](C1=CC=C(C=C1)C(=O)NC2=C3C=CNC3=NC=C2)N
Summary of the method: as §1

duvelisib = compound: C[C@H](Nc1ncnc2nc[nH]c12)c1cc2cccc(Cl)c2c(=O)n1-c1ccccc1 [duvelisib]
Summary of the method: as §1

gandotinib = compound: Cc1cc(Nc2cc(CN3CCOCC3)c3nc(C)c(Cc4ccc(Cl)cc4F)n3n2)n[nH]1 [gandotinib]
Summary of the method: as §1

tozasertib = compound: Cc1cc(Nc2cc(N3CCN(C)CC3)nc(Sc3ccc(NC(=O)C4CC4)cc3)n2)n[nH]1 [tozasertib]
Summary of the method: as §1

doramapimod = compound: Cc1ccc(-n2nc(C(C)(C)C)cc2NC(=O)Nc2ccc(OCCN3CCOCC3)c3ccccc23)cc1 [doramapimod]
Summary of the method: as §1

bafetinib = compound: Cc1ccc(NC(=O)c2ccc(CN3CC[C@H](N(C)C)C3)c(C(F)(F)F)c2)cc1Nc1nccc(-c2cncnc2)n1 [bafetinib]
Summary of the method: as §1

[6] = compound: Cc1cccc(CC(=O)N2CCc3c2ccc(-c2cn(C)c4ncnc(N)c24)c3F)n1
Summary of the method: as §1

Measured: log2 fold change

CCNB2 (UniProt O95067)
inactive: alvocidib 0.046 | Tubastatin A 0.027 | [1] 0.028 | defactinib -0.044 | [2] 0 | encorafenib 0.039 | [3] 0.032 | alisertib -0.076 | [4] 0.031 | gefitinib 0.084 | lapatinib -0.048 | pictilisib -0.091 | crizotinib -0.018 | [5] -0.016 | duvelisib 0.032 | gandotinib -0.108 | tozasertib 0.023 | doramapimod 0.009 | bafetinib -0.035 | [6] 0.068

ATG4A (UniProt Q8WYN0)
inactive: alvocidib 0 | Tubastatin A -0.104 | [1] 0.042 | defactinib 0.036 | [2] 0.01 | encorafenib 0.037 | [3] -0.087 | alisertib -0.016 | [4] -0.001 | gefitinib 0.052 | lapatinib -0.017 | pictilisib -0.02 | crizotinib -0.033 | [5] -0.061 | duvelisib -0.009 | gandotinib -0.025 | tozasertib 0.044 | doramapimod 0.008 | bafetinib -0.014 | [6] 0.063

CDK9 isoform 2 (UniProt P50750)
active: alvocidib 0.578 | defactinib 0.392
inactive: Tubastatin A -0.042 | [1] 0.024 | [2] 0.016 | encorafenib -0.008 | [3] -0.033 | alisertib -0.003 | [4] 0.191 | gefitinib 0.008 | lapatinib -0.103 | pictilisib 0.034 | crizotinib 0.067 | [5] 0.066 | duvelisib -0.026 | gandotinib 0.074 | tozasertib -0.108 | doramapimod -0.02 | bafetinib -0.125 | [6] -0.056

CAMKK1 isoform 2 (UniProt Q8N5S9)
inactive: alvocidib 0.088 | Tubastatin A -0.167 | defactinib 0.051 | [2] -0.118 | encorafenib 0.014 | [3] 0.126 | alisertib -0.033 | [4] -0.048 | gefitinib 0.03 | lapatinib 0.061 | pictilisib -0.074 | crizotinib -0.023 | [5] 0.032 | duvelisib -0.069 | tozasertib -0.067 | doramapimod 0.016 | bafetinib -0.021 | [6] -0.033
active: [1] 0.305 | gandotinib 0.424

CARHSP1 (UniProt Q9Y2V2)
inactive: alvocidib 0.031 | Tubastatin A 0.065 | [1] 0.009 | defactinib -0.033 | [2] 0.078 | encorafenib -0.013 | [3] -0.055 | alisertib -0.014 | [4] 0.01 | gefitinib -0.029 | lapatinib -0.014 | pictilisib -0.08 | crizotinib 0.011 | [5] -0.053 | duvelisib 0.003 | gandotinib 0.047 | tozasertib 0.003 | doramapimod -0.012 | bafetinib -0.033 | [6] 0.019

CALM2 (UniProt P0DP24)
inactive: alvocidib -0.063 | Tubastatin A 0.018 | [1] -0.059 | defactinib -0.016 | [2] 0.124 | encorafenib 0.03 | [3] -0.085 | alisertib 0.011 | [4] 0.026 | gefitinib -0.13 | lapatinib -0.038 | pictilisib -0.128 | crizotinib 0.027 | [5] -0.252 | duvelisib 0.086 | gandotinib 0.068 | tozasertib 0.025 | doramapimod -0.064 | bafetinib -0.171 | [6] 0.187

CES2 isoform 4 (UniProt O00748)
Sequence of UniProt O00748 (O00748 whole entry, looked up): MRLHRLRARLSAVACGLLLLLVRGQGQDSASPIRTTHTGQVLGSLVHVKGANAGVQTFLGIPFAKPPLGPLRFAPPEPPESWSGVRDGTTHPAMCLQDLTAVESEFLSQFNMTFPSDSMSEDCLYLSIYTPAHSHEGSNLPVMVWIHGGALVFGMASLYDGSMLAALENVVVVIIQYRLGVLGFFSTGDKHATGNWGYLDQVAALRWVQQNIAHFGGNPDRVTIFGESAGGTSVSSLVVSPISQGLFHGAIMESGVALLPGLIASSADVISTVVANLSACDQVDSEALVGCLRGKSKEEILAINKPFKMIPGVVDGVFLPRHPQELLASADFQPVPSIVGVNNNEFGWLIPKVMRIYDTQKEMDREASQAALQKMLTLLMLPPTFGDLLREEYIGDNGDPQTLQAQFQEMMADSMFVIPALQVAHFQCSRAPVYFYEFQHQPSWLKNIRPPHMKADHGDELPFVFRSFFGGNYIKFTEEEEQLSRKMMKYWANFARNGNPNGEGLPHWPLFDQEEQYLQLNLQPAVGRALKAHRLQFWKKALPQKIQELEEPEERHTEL
inactive: alvocidib 0.021 | Tubastatin A -0.065 | [1] 0.09 | defactinib -0.111 | [2] 0.219 | encorafenib 0.075 | [3] 0.01 | alisertib -0.084 | [4] -0.002 | gefitinib -0.061 | lapatinib 0.027 | pictilisib 0.32 | crizotinib 0.079 | [5] -0.003 | duvelisib 0.021 | gandotinib 0.016 | tozasertib 0 | doramapimod 0.015 | bafetinib 0.154 | [6] 0.036

CAMLG (UniProt P49069)
inactive: alvocidib 0.051 | Tubastatin A -0.037 | [1] 0.044 | defactinib 0.067 | [2] -0.012 | encorafenib 0.09 | [3] -0.13 | alisertib 0.136 | [4] 0.006 | gefitinib 0.028 | lapatinib 0.009 | pictilisib -0.039 | crizotinib 0.014 | [5] 0.179 | duvelisib -0.001 | gandotinib -0.058 | tozasertib -0.037 | doramapimod -0.005 | bafetinib 0 | [6] -0.12

CARS isoform 3 (UniProt P49589)
Sequence of UniProt P49589 (P49589 whole entry, looked up): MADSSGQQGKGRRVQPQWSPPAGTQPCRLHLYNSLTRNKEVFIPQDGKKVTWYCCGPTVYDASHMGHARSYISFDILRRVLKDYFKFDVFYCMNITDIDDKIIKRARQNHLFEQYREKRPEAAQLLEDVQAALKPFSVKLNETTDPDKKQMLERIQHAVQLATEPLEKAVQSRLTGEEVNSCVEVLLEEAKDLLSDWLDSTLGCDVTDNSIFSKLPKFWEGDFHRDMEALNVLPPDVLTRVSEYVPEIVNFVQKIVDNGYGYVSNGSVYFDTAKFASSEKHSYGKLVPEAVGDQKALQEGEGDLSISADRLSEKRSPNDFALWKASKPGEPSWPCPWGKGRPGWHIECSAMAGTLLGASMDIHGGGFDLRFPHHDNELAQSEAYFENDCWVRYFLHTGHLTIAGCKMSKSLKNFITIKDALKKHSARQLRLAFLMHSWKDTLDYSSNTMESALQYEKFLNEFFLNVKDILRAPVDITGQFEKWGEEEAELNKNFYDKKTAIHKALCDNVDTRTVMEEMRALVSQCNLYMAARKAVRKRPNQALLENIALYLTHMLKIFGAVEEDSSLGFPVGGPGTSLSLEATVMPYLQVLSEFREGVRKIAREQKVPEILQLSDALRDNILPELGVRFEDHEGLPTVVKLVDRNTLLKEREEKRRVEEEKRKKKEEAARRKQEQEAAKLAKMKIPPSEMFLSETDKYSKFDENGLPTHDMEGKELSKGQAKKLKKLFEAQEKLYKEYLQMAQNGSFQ
active: [3] 0.213
inactive: alvocidib 0.006 | Tubastatin A -0.041 | [1] 0.001 | defactinib -0.013 | [2] -0.01 | encorafenib -0.013 | alisertib 0.003 | [4] -0.005 | gefitinib -0.019 | lapatinib -0.006 | pictilisib -0.006 | crizotinib 0.019 | [5] 0.003 | duvelisib -0.015 | gandotinib -0.045 | tozasertib 0.014 | doramapimod 0.014 | bafetinib -0.008 | [6] -0.011

C19orf54 (UniProt Q5BKX5)
Sequence of UniProt Q5BKX5 (Q5BKX5 whole entry, looked up): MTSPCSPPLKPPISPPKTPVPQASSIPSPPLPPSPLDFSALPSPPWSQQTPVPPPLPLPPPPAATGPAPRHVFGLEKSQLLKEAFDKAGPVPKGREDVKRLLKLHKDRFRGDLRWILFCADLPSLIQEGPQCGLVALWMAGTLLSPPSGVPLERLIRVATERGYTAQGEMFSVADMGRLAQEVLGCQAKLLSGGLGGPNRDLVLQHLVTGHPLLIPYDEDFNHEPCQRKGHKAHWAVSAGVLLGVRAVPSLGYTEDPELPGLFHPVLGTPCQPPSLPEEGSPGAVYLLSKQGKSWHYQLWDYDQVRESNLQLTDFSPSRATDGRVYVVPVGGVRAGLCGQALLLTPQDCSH
inactive: alvocidib -0.032 | Tubastatin A 0.004 | [1] 0.048 | defactinib -0.039 | [2] 0.023 | encorafenib 0.024 | [3] 0.151 | alisertib -0.099 | [4] 0.069 | gefitinib 0.08 | lapatinib -0.003 | pictilisib -0.089 | crizotinib -0.019 | [5] -0.011 | duvelisib -0.076 | gandotinib -0.046 | tozasertib -0.008 | doramapimod -0.036 | bafetinib -0.01 | [6] 0.027

BOLA2 (UniProt Q9H3K6)
Sequence of UniProt Q9H3K6 (Q9H3K6 whole entry, looked up): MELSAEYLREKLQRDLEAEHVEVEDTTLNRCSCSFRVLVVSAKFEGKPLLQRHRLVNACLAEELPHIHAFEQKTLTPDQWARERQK
inactive: alvocidib 0.02 | Tubastatin A 0.015 | [1] -0.065 | defactinib 0.023 | [2] -0.052 | encorafenib 0.036 | [3] -0.057 | alisertib -0.006 | [4] 0.009 | gefitinib -0.03 | lapatinib -0.038 | pictilisib -0.035 | crizotinib 0.02 | duvelisib 0.03 | gandotinib -0.088 | tozasertib 0.069 | doramapimod 0.033 | bafetinib 0.094 | [6] -0.064
active: [5] 0.46

CCNYL1 (UniProt Q8N7R7)
Sequence of UniProt Q8N7R7 (Q8N7R7 whole entry, looked up): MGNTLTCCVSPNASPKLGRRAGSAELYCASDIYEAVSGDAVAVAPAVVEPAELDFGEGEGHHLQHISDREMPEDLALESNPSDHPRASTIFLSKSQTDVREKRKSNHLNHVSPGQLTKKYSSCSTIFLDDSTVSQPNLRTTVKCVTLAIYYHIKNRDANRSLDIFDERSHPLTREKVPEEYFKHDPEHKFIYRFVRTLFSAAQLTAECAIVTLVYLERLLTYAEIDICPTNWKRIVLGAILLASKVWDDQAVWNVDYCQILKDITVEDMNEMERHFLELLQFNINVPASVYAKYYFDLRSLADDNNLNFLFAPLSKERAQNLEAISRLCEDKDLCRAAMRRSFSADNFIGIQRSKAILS
inactive: alvocidib -0.074 | Tubastatin A -0.076 | [1] 0.061 | defactinib 0.024 | [2] 0.055 | encorafenib 0.011 | [3] 0.032 | alisertib -0.012 | [4] 0.032 | gefitinib 0.101 | lapatinib 0.018 | pictilisib -0.012 | crizotinib -0.015 | [5] -0.201 | duvelisib -0.003 | gandotinib 0.085 | tozasertib 0.052 | doramapimod -0.004 | bafetinib 0.006 | [6] 0.067

CHCHD4 isoform 2 (UniProt Q8N4Q1)
Sequence of UniProt Q8N4Q1 (Q8N4Q1 whole entry, looked up): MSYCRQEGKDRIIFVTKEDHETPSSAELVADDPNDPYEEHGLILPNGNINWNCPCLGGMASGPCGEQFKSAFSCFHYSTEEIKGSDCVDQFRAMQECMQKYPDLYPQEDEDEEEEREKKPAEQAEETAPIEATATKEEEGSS
inactive: alvocidib -0.145 | Tubastatin A 0.026 | [1] 0.027 | defactinib -0.044 | [2] 0.045 | encorafenib 0.062 | [3] -0.039 | alisertib 0.024 | [4] 0.016 | gefitinib -0.015 | lapatinib 0.045 | pictilisib 0.092 | crizotinib -0.085 | [5] -0.316 | duvelisib 0.022 | gandotinib 0.217 | tozasertib -0.041 | doramapimod 0.047 | bafetinib -0.029 | [6] 0.198

BRAT1 (UniProt Q6PJG6)
Sequence of UniProt Q6PJG6 (Q6PJG6 whole entry, looked up): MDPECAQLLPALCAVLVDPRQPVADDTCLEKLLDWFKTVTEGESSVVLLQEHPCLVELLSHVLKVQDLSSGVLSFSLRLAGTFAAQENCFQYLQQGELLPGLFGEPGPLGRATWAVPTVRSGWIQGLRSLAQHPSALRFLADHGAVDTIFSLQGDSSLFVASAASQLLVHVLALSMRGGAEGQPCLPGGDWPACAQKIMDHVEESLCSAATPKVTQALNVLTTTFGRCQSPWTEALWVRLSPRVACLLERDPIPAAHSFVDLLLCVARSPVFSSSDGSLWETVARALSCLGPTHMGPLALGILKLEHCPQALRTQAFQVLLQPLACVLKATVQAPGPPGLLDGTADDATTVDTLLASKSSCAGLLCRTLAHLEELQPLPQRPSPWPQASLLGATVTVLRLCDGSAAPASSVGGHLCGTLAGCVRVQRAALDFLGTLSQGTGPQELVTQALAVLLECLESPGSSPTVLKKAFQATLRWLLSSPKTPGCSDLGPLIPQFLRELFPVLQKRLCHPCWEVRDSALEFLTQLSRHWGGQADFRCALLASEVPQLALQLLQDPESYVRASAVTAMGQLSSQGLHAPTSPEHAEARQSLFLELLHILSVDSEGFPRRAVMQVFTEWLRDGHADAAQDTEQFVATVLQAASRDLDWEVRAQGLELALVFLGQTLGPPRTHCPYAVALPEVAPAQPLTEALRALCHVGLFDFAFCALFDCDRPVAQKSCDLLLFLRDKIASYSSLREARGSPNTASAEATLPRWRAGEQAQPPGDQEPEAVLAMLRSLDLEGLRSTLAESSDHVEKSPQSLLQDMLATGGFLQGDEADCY
inactive: alvocidib -0.018 | Tubastatin A -0.143 | [1] 0.031 | defactinib -0.046 | [2] -0.041 | encorafenib 0.01 | [3] 0.024 | alisertib -0.008 | [4] 0.018 | gefitinib -0.007 | lapatinib 0.026 | pictilisib -0.013 | crizotinib -0.103 | [5] 0 | duvelisib -0.001 | gandotinib -0.1 | tozasertib 0.017 | doramapimod 0.052 | bafetinib -0.014 | [6] 0.038

CHD5 (UniProt Q8TDI0)
Sequence of UniProt Q8TDI0 (Q8TDI0 whole entry, looked up): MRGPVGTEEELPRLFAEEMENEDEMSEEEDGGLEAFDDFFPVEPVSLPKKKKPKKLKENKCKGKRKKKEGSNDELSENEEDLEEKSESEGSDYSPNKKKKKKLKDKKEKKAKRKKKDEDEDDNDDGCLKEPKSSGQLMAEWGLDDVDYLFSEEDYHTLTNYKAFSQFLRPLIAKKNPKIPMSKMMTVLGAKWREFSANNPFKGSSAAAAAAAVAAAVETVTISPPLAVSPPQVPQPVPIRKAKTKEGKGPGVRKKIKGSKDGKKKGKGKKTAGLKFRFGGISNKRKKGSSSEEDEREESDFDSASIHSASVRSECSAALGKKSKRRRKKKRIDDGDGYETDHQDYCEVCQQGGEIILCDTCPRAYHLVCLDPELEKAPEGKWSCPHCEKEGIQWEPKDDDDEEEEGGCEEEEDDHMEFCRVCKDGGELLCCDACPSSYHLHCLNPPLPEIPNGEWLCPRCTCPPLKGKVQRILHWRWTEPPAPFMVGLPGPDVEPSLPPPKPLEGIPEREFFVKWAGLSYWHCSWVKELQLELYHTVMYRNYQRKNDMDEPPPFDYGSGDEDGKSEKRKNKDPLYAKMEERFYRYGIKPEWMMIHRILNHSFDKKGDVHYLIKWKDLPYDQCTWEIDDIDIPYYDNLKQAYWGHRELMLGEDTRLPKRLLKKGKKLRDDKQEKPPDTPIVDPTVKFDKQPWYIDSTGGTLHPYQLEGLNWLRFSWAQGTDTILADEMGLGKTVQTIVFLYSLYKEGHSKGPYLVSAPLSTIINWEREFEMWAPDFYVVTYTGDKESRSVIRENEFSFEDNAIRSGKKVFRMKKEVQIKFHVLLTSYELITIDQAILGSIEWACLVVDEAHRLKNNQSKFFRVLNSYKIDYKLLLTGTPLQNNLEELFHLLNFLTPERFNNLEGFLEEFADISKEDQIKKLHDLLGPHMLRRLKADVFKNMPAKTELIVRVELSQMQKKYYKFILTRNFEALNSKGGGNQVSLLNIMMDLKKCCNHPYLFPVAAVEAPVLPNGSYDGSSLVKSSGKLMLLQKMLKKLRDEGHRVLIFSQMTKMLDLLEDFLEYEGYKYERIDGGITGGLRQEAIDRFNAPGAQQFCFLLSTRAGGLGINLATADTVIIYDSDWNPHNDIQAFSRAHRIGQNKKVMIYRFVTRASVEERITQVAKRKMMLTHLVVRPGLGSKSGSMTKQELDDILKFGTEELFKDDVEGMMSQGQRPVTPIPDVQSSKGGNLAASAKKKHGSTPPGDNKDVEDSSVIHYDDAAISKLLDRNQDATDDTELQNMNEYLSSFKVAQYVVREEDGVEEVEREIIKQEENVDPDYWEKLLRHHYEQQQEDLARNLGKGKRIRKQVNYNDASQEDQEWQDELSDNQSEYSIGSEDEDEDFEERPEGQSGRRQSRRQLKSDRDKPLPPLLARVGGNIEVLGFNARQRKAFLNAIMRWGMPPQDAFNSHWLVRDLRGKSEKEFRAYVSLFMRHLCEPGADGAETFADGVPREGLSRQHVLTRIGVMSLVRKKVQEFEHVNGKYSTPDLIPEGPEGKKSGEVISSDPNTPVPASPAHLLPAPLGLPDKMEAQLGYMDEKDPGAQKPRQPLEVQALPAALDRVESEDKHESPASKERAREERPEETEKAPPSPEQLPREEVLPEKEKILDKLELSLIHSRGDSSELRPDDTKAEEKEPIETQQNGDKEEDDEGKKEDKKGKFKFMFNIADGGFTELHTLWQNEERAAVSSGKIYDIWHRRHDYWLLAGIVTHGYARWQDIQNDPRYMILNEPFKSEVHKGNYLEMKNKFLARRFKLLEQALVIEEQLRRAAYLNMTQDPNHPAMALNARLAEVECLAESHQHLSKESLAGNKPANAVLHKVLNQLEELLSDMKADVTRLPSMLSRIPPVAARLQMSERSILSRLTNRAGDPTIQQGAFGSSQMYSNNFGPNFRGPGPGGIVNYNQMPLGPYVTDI
inactive: alvocidib -0.005 | Tubastatin A -0.022 | [1] 0 | defactinib -0.042 | [2] 0.037 | encorafenib 0.024 | [3] 0.033 | alisertib -0.016 | [4] -0.009 | gefitinib -0.001 | lapatinib 0.028 | pictilisib 0.007 | crizotinib -0.03 | [5] 0 | duvelisib -0.056 | gandotinib 0.001 | tozasertib -0.074 | doramapimod 0.034 | bafetinib -0.042 | [6] -0.002

CDC7 (UniProt O00311)
active: [5] -0.335
inactive: alvocidib -0.081 | Tubastatin A -0.112 | [1] 0.077 | defactinib 0.007 | [2] 0.042 | encorafenib 0.011 | [3] 0.078 | alisertib -0.059 | [4] -0.04 | gefitinib -0.036 | lapatinib 0.112 | pictilisib -0.067 | crizotinib -0.024 | duvelisib -0.007 | gandotinib 0.047 | tozasertib -0.01 | doramapimod 0.06 | bafetinib 0.009 | [6] 0.087
